Bioassay records from PubChem BioAssay.
Only some compounds are listed: those with a hit (about 1.8% of all), similar ones and a draw of the others.
GLP1R inv ag: GLP-1 receptor (human) inverse agonism; HEK293 GLP-1R CRE-luciferase, luminescence, 24 h; GLP-1R form is constitutively active; Potency, µM (titrated, usually from 38.3 µM), for inactives: at the highest dose activity change, negative = inhibition, hits mostly inhibitors; 1.6% of 410,000 active; AID 624417; note: potency is the fitted concentration of half-maximal effect; % is set by controls: 0 for no effect and ±100 for the full control effect; nearly all actives have a fitted effect of over 55% in size
Target sequence (P43220 whole entry, looked up): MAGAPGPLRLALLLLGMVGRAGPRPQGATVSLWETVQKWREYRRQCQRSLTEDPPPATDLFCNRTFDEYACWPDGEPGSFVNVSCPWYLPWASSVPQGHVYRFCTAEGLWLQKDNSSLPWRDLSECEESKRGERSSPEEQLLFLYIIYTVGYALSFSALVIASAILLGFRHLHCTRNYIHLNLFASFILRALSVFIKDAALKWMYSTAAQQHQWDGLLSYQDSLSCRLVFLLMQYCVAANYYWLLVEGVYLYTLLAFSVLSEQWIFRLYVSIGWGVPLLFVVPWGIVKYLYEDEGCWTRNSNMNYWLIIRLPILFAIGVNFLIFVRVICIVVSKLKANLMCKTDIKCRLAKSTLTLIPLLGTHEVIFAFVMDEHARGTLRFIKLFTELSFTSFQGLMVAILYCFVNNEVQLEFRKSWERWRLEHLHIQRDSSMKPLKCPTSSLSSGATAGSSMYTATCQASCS
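GLP-1R inverse agonism mode: basal reporter luminescence in engineered HEK293 cells measured after one day of compound exposure at 37 deg C, with a 12 min room-temperature detection step.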
HEK293 tox: cytotoxic in the GLP-1 receptor inverse agonist counter-screen; 0.13% of 410,000 active; Potency, µM (series often up to 38.3 µM), for inactives: at the top dose activity change, negative = inhibition, actives largely listed as inhibitors; AID 624418; HEK293 cAMP-luciferase reporter cells, luminescence, 24 h;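 note: loss of luciferase light is scored as toxicity; potency is the fitted concentration of half-maximal effect; % is set by controls: 0 for no effect and ±100 for the full control effect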
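Here, cytotoxicity is scored as loss of luminescence. The MLSMR collection was tested on cells seeded in medium containing 10% Nu serum, with a 24 hr compound exposure preceded by 12 hours of culture.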
TRPML1 blocker: human mucolipin-1 channel inhibition. TRPML1-inducible cells, Ca2+ dye fluorescence, FDSS; hits give low values; inhibition of EC80 agonist-evoked calcium signal. Q9GZU1. 0.02% of 390,000 active. AID 624415. activity change, negative = inhibition, % (test concentration not listed); in the data active = activity change below about -50%; inconclusive = between about -30% and that limit;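 note: stimulus is agonist 54-4 at its EC80 concentration; % is set by controls: 0 for no effect and ±100 for the full control effect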
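Tet-induced TRPML1-DL cells loaded with Ca8 no-wash calcium dye were read kinetically on FDSS. Compound addition was followed by EC80 agonist 54-4 (4 uM final); inhibition was read over 110 s.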
TRPML1 ag: agonists of human TRPML1 channel. TRPML1-expressing cells, Ca2+ dye fluorescence, FDSS. activation, % (test concentration not listed). 0.12% of 410,000 active; in the data active = activation above about 50%; inconclusive = mostly about 30% to 49%; note: 0% is about no effect
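Agonist activity was taken from a 110 s kinetic Ca2+ dye read on the FDSS after pinning compounds onto TRPML1-DL cells. The cells were seeded at 1,500/well with Tet inducer, incubated about 16 h, then dye-loaded at room temperature.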
GLP-1R agonist: GLP-1 receptor (human) agonism; P43220; HEK293 GLP-1R CRE-luciferase, luminescence, 4-6 h; cells express a hypersensitive GLP-1R form; Potency, µM (doses to about 45.6 µM), for the others: at the top dose activation, usual class: activators; 0.007% of 380,000 active; AID 624172; note: potency is the fitted concentration of half-maximal effect; % of control where 0% means no effect
Active calls of the source: *; u = inconclusive; x = no result shown. Unless noted, calls come from the whole dose curve; as a rule, active = well fitted curve in the direction sought with a large enough effect; inconclusive = small, poorly fitted or top-dose-only effect, or another doubt; inactive = no such curve, though single readings can be large; an effect the other way counts as inactive or inconclusive.

SMILES	GLP1R inv ag	HEK293 tox	TRPML1 blocker	TRPML1 ag	GLP-1R agonist
COc1ccc(N2C(=O)c3ccccc3NC2c2ccc(OC)c(CSc3ccccn3)c2)cc1 (configuration not stated)	0.0%	0.6%	-4.1	0.8	11.5%
O=C1NN(c2cccc(Br)c2)C(=O)/C1=C\c1ccc(O)cc1	10µM*	u	-5.0	-0.5	-1.8%
Cc1ccc(S(=O)(=O)C(CNC(=O)c2ccccc2F)c2cccs2)cc1 (configuration not stated)	-2.1%	30.2%	12.2	-0.6	x
COc1ccc(NC(=O)Cn2c(=O)oc3cc(S(=O)(=O)NCc4ccccc4)ccc32)c(OC)c1	-18.3%	-0.9%	2.4	0.5	x
NC(=S)Nc1nc2ccccc2s1	4.47µM*	u	-0.5	-0.3	7.9%
Cc1ccccc1-n1c(C)nnc1SC(C)C(=O)NCc1ccco1 (configuration not stated)	x	x	x	-0.9	x
CCCC(c1nnnn1Cc1ccc(OC)cc1)N1CCN(c2ccccc2OC)CC1 (configuration not stated)	10µM*	0.3%	-1.5	0.6	16.0%
O=C(NCC(c1ccc(F)cc1)N1CCOCC1)c1ccc(OCc2ccccc2)cc1 (configuration not stated)	10µM*	-13.4%	2.3	1.3	1.8%
CCO[C@@H]1OC(C(=O)N2CCN(Cc3ccc4c(c3)OCO4)CC2)=C[C@H](C2CCCCC2)[C@H]1CCCO	11.2µM*	-25.8%	51.2	-0.4	14.4%
CCOc1c(Cl)cc(C(=O)Nc2ccccc2-c2ccccc2)cc1Cl	8.91µM*	38.1%	-0.6	4.0	-5.5%
C[C@@H](Nc1nc(Cl)nc2nc[nH]c12)c1ccccc1	x	x	x	0.2	x
COc1ccc(OC)c(NC(=O)Nc2cccc(OCc3cc(=O)n4cc(C)ccc4n3)c2)c1	9.7%	-9.4%	-9.5	0.0	x
COc1ccc(-c2cc(-c3cc(C)ccc3O)[nH]n2)cc1	10µM*	u	37.5	3.9	14.5%
COc1cc(OC)cc(-n2c(=O)c3ccccc3n(Cc3ccccc3C#N)c2=O)c1	5.9%	0.5%	1.9	1.0	x
COc1cccc(NC(CNS(=O)(=O)c2ccc(C)cc2)c2ccccc2)c1 (configuration not stated)	10µM*	-6.5%	6.0	5.2	x
CC(C)=C1C(=O)NN(c2ccc(C)c(Cl)c2)C1=O	u	12.1%	-0.7	-0.2	-33.9%
C=CCNC(=S)Nc1cc(C)ccn1	10µM*	u	4.1	-0.3	6.0%
CCO[C@H]1OC(C(=O)N2CCN(Cc3ccccc3)CC2)=C[C@@H](C2CCCCC2)[C@@H]1CCCO	u	-12.0%	19.7	-1.0	11.8%
CCN(C(=O)c1cc2c(s1)-c1c(C)cccc1OC2)c1cc(C)ccc1C	11.2µM*	31.7%	23.3	1.4	x
Cc1cccc(-c2nc(NCCCN3CCOCC3)c3ccccc3n2)c1	8.91µM*	u	-9.4	1.1	11.4%
COc1ccc(C(=O)C2CCCN(Cc3c(O)cccc3OC)C2)cc1OC (configuration not stated)	17.3%	-19.7%	-8.4	-0.6	23.4%
CSc1cccc(NC(=O)c2ccc(CN3CCc4ccccc4C3)cc2)c1	u	-7.7%	-10.6	-0.6	16.8%
N[C@@H](C(=O)N[C@@H]1C(=O)N2C(C(=O)O)=C(CSc3cn[nH]n3)CS[C@H]12)c1ccc(O)cc1	x	x	x	x	0.1%
CCOC(=O)Cn1nc(-c2ccc(F)cc2)cc(Cc2ccccc2)c1=O	11.2µM*	32.2%	x	x	19.7%
CC(NC(=O)CN(c1ccc(Cl)cc1Cl)S(=O)(=O)c1ccccc1)c1ccccc1 (configuration not stated)	8.91µM*	-4.8%	64.8	2.8	x
COC(=O)c1ccc(C23CC4(C2)[C@H](CN(Cc2cccnc2)[C@@H]4c2ccccc2)C3c2ccccc2)cc1 (some centres not stated)	8.91µM*	7.0%	-9.8	-0.4	-1.2%
CCOc1ccc(N(CC(=O)Nc2ccccc2CC)S(=O)(=O)c2c(C)noc2C)cc1	u	-25.0%	-13.5	1.2	x
CN(C)CCCNC(=S)N1CCC(C(=O)c2ccc(Cl)cc2)CC1	2µM*	7.2%	-4.7	-0.2	3.7%
